# Measured values published in PubChem BioAssay.
# Activity calls are given as the source filed them.
# Tests used:
# [1] = small molecules captured by biotinylated probe aFSTL3 – biochemical, small-molecule microarray, fluorescence 635/667, stem cell growth factor project, primary screen (AID 1064); details: higher = more signal;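 further: measures binding of the biotinylated anti-FSTL3 antibody to printed compounds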
# [2] = binders from COS7 lysate, DM2A8 probe, primary screen, torsin A project, cell lysate, small-molecule microarray, fluorescence 635/667 (AID 1065); details: higher = more signal, COS7 lysate expressing mutant human TOR1A
# [3] = small molecules captured by biotinylated probe aFGF2 – biochemical, small-molecule microarray, fluorescence 635/667, stem cell growth factor project, primary screen (AID 1067); details: higher = more signal;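 further: measures binding of biotinylated aFGF2 protein to printed compounds on slides; z-score merges feature fluorescence and signal-to-noise across triplicate slides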
# [4] = small molecules captured by biotinylated probe aFGF10 – biochemical, small-molecule microarray, fluorescence 635/667, stem cell growth factor project, primary screen (AID 1071); details: higher = more signal;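 further: score merges 667 nm spot intensity and signal to noise from triplicate slides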
# [5] = target: Neurogenic locus notch homolog protein 2 (Homo sapiens) (UniProt Q04721); assay: small molecules binding Notch2 protein – biochemical, small-molecule microarray, 635 nm fluorescence, stem cell growth factors, primary screen (AID 1073); details: higher = more signal
# Sequence of Neurogenic locus notch homolog protein 2 (Homo sapiens) (Q04721 whole entry, looked up, canonical isoform): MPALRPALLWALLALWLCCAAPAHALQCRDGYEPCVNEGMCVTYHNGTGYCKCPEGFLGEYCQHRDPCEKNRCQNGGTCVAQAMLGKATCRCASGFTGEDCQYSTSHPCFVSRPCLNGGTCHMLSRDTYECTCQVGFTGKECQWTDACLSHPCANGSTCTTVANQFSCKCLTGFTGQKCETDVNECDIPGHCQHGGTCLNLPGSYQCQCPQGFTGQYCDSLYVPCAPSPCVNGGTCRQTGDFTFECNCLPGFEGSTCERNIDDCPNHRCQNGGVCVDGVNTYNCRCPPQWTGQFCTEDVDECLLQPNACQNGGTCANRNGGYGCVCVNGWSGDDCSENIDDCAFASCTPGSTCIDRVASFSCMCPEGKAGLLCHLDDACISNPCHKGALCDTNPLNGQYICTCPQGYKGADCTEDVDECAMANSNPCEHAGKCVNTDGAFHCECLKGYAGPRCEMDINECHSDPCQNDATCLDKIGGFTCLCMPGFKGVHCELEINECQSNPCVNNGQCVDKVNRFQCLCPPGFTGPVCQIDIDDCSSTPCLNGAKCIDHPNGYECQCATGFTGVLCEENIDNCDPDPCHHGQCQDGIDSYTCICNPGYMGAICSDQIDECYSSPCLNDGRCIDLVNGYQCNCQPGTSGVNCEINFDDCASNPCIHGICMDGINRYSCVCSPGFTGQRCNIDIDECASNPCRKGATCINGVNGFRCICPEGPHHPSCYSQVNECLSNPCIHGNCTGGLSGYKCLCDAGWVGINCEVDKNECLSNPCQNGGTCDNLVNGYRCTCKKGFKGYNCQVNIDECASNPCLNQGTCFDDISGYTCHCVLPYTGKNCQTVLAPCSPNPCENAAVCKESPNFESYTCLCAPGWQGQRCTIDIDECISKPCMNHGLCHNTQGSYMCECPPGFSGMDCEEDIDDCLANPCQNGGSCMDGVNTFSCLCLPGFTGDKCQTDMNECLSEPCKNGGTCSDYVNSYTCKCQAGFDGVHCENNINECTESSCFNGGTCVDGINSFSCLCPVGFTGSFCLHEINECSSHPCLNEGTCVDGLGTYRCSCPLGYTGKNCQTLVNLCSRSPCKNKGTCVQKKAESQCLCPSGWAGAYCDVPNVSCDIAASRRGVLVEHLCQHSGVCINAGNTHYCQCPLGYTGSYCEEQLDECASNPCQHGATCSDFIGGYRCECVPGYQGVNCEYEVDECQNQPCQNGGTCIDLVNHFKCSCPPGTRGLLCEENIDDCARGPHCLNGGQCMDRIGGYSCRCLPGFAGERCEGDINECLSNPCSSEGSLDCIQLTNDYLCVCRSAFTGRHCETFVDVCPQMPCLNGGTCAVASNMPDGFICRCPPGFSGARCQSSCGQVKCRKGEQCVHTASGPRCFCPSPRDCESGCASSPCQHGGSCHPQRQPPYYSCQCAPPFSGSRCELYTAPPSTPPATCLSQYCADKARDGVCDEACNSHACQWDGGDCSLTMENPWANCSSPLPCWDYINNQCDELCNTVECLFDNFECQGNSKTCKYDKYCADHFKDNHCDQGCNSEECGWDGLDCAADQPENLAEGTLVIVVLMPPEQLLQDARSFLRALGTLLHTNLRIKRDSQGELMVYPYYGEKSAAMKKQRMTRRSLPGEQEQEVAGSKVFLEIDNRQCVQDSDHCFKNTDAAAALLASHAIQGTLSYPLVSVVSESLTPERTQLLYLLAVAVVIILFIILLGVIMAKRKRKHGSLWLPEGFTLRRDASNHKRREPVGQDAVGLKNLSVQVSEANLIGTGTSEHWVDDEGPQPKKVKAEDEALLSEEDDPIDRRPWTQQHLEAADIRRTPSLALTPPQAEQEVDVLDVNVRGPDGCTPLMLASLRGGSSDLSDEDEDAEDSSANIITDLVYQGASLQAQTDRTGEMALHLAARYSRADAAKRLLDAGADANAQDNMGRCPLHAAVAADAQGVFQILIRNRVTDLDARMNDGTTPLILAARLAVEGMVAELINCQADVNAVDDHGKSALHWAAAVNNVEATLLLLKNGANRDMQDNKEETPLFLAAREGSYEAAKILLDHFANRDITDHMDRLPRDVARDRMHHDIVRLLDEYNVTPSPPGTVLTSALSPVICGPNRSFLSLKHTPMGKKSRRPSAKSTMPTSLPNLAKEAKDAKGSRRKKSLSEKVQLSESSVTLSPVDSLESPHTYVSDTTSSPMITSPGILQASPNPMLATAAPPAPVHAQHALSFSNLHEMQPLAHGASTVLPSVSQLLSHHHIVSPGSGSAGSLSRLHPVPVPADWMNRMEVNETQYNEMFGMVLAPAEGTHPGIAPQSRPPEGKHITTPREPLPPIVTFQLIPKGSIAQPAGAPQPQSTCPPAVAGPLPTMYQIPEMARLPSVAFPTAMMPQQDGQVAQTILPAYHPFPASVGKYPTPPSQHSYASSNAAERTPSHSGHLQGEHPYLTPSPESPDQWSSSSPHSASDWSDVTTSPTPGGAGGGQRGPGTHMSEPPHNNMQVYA
# [6] = target: Pro-neuregulin-1, membrane-bound isoform (Homo sapiens) (UniProt Q02297); assay: small molecules binding neuregulin-1 protein – biochemical, small-molecule microarray, fluorescence 635/667, psychiatric disease protein project, primary screen (AID 1075); details: NRG1 binding, 635 nm fluorescence, higher = more signal;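 further: score combines 667 nm spot fluorescence with signal to noise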
# Sequence of Pro-neuregulin-1, membrane-bound isoform (Homo sapiens) (Q02297 whole entry, looked up, the tested form may be a part, canonical isoform): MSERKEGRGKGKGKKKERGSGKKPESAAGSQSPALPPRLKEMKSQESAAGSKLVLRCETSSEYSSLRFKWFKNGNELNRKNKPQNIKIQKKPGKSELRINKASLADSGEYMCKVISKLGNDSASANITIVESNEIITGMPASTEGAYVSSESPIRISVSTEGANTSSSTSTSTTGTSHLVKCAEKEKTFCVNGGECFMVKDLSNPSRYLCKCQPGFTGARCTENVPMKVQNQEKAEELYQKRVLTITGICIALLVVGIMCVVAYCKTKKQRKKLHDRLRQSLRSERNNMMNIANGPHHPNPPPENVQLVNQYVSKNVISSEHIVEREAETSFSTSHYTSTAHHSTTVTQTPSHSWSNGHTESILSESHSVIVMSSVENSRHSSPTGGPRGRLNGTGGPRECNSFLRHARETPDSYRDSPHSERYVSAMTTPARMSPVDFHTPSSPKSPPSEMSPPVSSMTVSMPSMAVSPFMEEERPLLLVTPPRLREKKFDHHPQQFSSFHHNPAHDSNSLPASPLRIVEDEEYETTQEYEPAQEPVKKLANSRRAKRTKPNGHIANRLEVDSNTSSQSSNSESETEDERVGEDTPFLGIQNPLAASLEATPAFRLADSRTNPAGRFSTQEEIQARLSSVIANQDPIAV
# [7] = system: Neuregulin-1 EGF-like domain; assay: small molecules binding NRG1 EGF domain – biochemical, small-molecule microarray, 635 nm fluorescence, primary screen (AID 1081); details: higher = more signal;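 further: binding of the protein to compounds printed on small-molecule microarray slides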
# [8] = FRG1 expression reporter modulators in myotubes – cell-based, C2C12 myotubes, firefly/Renilla luciferase, luminescence, FRG1 inhibition for FSHD, primary screen (AID 1084); details: FRG1 promoter luciferase, higher = more signal, called active from +8 up or from −8 down
# [9] = small molecules captured by biotinylated probe aFST – biochemical, small-molecule microarray, fluorescence 635/667, stem cell growth factor project, primary screen (AID 1086); details: higher = more signal;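 further: score merges 667 nm fluorescence with signal-to-noise of each printed compound spot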
# [10] = binders of probe aHhip on microarray, primary screen, stem cell growth factor project, biochemical, small-molecule microarray, fluorescence 635/667 (AID 1087); details: higher = more signal;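 further: score merges spot fluorescence at 667nm with spot signal to noise ratio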
SMILES,composite z-score [1],composite z-score [2],composite z-score [3],composite z-score [4],composite z-score [5],composite z-score [6],composite z-score [7],z-score [8],composite z-score [9],composite z-score [10]
COc1ccc([C@H]2C[C@H]3C(Br)=C[C@@]2(CO)C(=O)[C@]32CO2)cc1,-0.035,-0.512,-0.0563,0.0327,0.269,-0.202,-0.333,1.26 (inactive),0.0716,-0.175
C=C(CCCC)/C(=C/C[C@H](OC(C)=O)c1ccccc1OCCO)c1cnc2ccccc2c1,-0.279,0.0976,-0.115,0.506,0.3,0.324,1.04,-1.48 (inactive),0.162,0.0505
C=C(CCCC)C(=O)CC[C@H](OC(=O)c1cccnc1)c1ccc(OCCO)cc1,0.242,1.4,-0.116,0.149,-0.65,0.766,0.761,-0.916 (inactive),-0.0065,-0.0994
COC(=O)[C@@]1(Cc2ccc(OC)cc2)[C@H]2c3cc(C(=O)N4CCCC4)n(CCSCCO)c3C[C@H]2CN1C(=O)c1ccccc1,0.32,-0.399,0.46,0.651,1.69,1.86,1.4,-0.15 (inactive),1.3,0.455
CCOc1cc(C(O)C2C=CC3C(=O)N(c4ccccc4)C(=O)C3N2Nc2ccc(C(C)C)cc2)ccc1O (stereo not given),0.0696,0.201,-0.0254,0.707,1.52,1.36,1.31,0.698 (inactive),1.17,-0.0237
CN1CCC(CCCO)=CC1c1cccs1 (stereo not given),-0.017,0.0383,-0.159,-0.959,-1.01,0.968,0.72,0.159 (inactive),-0.142,-0.0491
CO[C@H]1O[C@H](CO)[C@@H](OC(=O)Nc2ccc(Br)cc2)[C@@H]2OC(=O)[C@H](Cc3cccc(Br)c3)C/C=C/C[C@@H](Cc3cccc(Br)c3)C(=O)O[C@@H]12,-0.0675,-0.0034,-0.135,0.0489,0.0333,0.72,1.05,1.3 (inactive),0.388,0.315
COc1ccc([Si](C)(C)[C@@H]2[C@@H](CCn3cc(CCO)nn3)O[C@]3(C(=O)N(Cc4cccc(N5C(=O)c6cccc7cccc5c67)c4)c4ccccc43)[C@H]2C)cc1,-0.429,-0.179,-0.103,0.359,0.275,0.98,1.04,-1.56 (inactive),0.525,-0.189
O=C1O[C@H](c2ccccc2)[C@H](c2ccccc2)N2[C@H]1[C@@H](C(=O)NC[C@H](O)c1ccccc1)[C@]1(C(=O)Nc3ccccc31)[C@H]2c1ccc(O)cc1,-0.0095,0.298,-0.0342,-0.111,0.633,-0.199,1.19,0.484 (inactive),0.153,0.0542
CCOC(=O)C[C@H]1[C@H](OC(=O)c2ccc(C(=O)c3ccccc3)cc2)[C@@H](NC(=O)Cc2ccc(OC)cc2)c2cc(OCCCO)ccc2N1C(=O)c1ccc2ccccc2n1,-0.537,0.0267,-0.0887,0.371,0.298,0.843,0.325,-2.62 (inactive),0.612,-0.0994
CO[C@H]1O[C@H](CO)[C@@H](OC(=O)Nc2ccccc2-c2ccccc2)[C@H](OC(=O)Nc2ccccc2-c2ccccc2)[C@@H]1OC(=O)Nc1ccccc1-c1ccccc1,0.0212,0.503,-0.152,1.03,1.1,1.35,1.19,0.722 (inactive),0.807,-0.189
COc1ccc([Si](C)(C)[C@@H]2[C@@H](CC(=O)N3CCC[C@H]3CO)O[C@]3(C(=O)N(Cc4cccc(I)c4)c4ccccc43)[C@H]2C)cc1,0.07,1.29,-0.137,0.192,1.08,0.916,1.17,-1.06 (inactive),0.453,-0.0994
CCCCC(=C=CC[C@H](O)c1cccc(OCCO)c1)C[C@H](O)c1ccccn1,-0.37,0.0714,-0.112,0.528,-0.202,0.163,0.719,-0.692 (inactive),-0.157,-0.236
O=C1OCCC/C=C\[C@H]2OC34C=CCN(c5ccc6ccccc6c5)C(=O)[C@H]3N(CCCCCO)C(=O)[C@@H]4C12 (stereo not given in full),0.149,-0.763,-0.195,-0.759,-0.367,-0.634,-0.773,0.815 (inactive),-0.602,-0.169
C=CCN1C(=O)[C@]2(Cc3ccccc3)N=C(c3ccc(OCCCO)cc3)O[C@@H]2c2ccccc21,-0.0832,0.481,-0.0119,-0.0215,1.35,1.55,1.41,-1.05 (inactive),0.395,-0.0994
O=C(CS)NCCCCCNC(=O)[C@@H]1C[C@@H]2C(=O)NCC(=O)N2[C@@H]1c1cccc(OCCO)c1,0.312,0.389,-0.12,-0.161,-0.067,-0.515,1.1,-0.612 (inactive),-0.188,-0.166
CC(C)C(=C=CC[C@H](O)c1ccc(CO)o1)CCO,0.0959,1.5,-0.141,0.153,-0.57,1.57,1.16,0.859 (inactive),0.164,-0.202
CCOC(=O)C[C@H]1[C@H](OC(=O)c2ccc(-c3ccccc3)cc2)[C@@H](NC(=O)c2ccccc2)c2cc(OCCCO)ccc2N1C(=O)Cc1ccc(OC)cc1,-0.287,-0.0212,-0.163,0.0185,-0.639,-0.31,-0.198,-0.304 (inactive),-0.0166,-0.374
CC(C)(C)OC(=O)CC[C@@]1(C(=O)N2CCCCC2)N=C(c2ccc(OCCCO)cc2)O[C@@H]1c1ccccc1,0.249,0.615,0.171,0.783,1.68,1.72,1.23,-3.24 (inactive),1.12,-0.0618
CCCCN1CC=CC23O[C@@H]4C=CCOC(=O)[C@@H]4[C@H]2C(=O)N(CCCCCCO)[C@@H]3C1=O (stereo not given in full),1.22,-0.64,-0.141,-1.34,-1.86,1.01,1.3,-0.0048 (inactive),-0.581,-0.134
C=C(CCCC)/C(=C/C[C@H](OC(=O)c1ccncc1)c1ccc(OCCO)cc1)c1cc(C(=O)OC)ccc1OC,-0.126,0.123,-0.031,1.15,0.563,0.348,1.01,31.6 (active),-0.348,-0.195
CCN(CC)c1ccc(N2CC=CC34O[C@@H]5/C=C\CCC(C)OC(=O)C5[C@H]3C(=O)N(CCCCCO)[C@@H]4C2=O)cc1 (stereo not given in full),-0.129,-0.474,-0.103,-0.497,-1.45,-0.551,-0.506,0.376 (inactive),-0.284,-0.37
